Data on 54 compounds can be found in PubChem BioAssay AID1835 (Johns Hopkins Ion Channel Center, 2009).

Out of some 2,400 compounds screened, about 750 (31%) were called active. Some of the results follow. A number with no mark means an inactive call.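 The calls were made as follows: active = median signal gain over dofetilide-blocked control wells reaching their mean plus 3 SD, so readout 1 at least 0; inactive = the rest.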

This experiment deals with Voltage-gated inwardly rectifying potassium channel KCNH2 (Homo sapiens) (UniProt Q12809). Put plainly: modulators restoring hERG flux under dofetilide – cell-based, thallium flux, duplicate retest, dofetilide IC70, confirmation (AID 1835). Particulars: hERG cell line, FluxOR thallium flux, dofetilide-blocked; at 10 µM; active compounds read high. (In general: The hERG channel carries a current that helps repolarise heart muscle cells.)
Sequence of Voltage-gated inwardly rectifying potassium channel KCNH2 (Homo sapiens) (Q12809 whole entry, looked up): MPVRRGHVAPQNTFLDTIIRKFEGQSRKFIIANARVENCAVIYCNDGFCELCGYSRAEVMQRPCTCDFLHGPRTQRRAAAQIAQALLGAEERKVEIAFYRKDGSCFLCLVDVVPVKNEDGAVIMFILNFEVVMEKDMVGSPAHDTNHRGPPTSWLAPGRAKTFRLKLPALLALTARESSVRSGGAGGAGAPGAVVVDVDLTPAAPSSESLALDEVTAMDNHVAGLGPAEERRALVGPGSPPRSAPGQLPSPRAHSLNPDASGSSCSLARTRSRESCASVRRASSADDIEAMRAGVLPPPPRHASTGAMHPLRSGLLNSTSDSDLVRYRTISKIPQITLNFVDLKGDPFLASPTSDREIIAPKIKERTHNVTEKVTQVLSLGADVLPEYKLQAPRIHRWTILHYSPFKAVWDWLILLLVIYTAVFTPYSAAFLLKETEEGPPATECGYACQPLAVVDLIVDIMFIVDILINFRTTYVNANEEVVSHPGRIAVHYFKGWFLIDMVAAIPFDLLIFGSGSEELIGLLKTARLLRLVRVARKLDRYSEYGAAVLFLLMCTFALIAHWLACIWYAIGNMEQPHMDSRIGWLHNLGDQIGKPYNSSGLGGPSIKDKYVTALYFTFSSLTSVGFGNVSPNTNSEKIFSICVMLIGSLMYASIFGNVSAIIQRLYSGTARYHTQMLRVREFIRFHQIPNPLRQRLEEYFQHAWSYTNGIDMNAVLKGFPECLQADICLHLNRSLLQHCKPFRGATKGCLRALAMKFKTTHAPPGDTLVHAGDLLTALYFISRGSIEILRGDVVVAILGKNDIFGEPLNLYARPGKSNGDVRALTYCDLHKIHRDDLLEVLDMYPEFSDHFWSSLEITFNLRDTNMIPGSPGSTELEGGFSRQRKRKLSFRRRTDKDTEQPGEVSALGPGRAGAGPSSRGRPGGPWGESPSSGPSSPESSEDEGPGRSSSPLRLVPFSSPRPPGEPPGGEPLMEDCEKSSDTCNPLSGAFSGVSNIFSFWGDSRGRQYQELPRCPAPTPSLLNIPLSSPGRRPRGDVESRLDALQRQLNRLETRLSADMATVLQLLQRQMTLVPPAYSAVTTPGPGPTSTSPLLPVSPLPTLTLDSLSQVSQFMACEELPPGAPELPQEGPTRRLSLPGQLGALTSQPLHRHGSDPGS
As for `Cc1cc(C)n(-c2nc3sc4c(c3c(=O)[nH]2)CCCC4)n1`, the activity increase over dofetilide control, less the hit threshold is -10%.
As to `Cc1nc(NCc2cccnc2)c2c3c(sc2n1)CC(C)CC3` (centres undefined), the activity increase over dofetilide control, less the hit threshold was 55% (active).
The same measure for `CC(C)C(=O)Nc1cccc(C(=O)Nc2ccccc2C(=O)O)c1`: -7%; for `C=CCn1c(O)c(N=NC(=S)Nc2ccccc2F)c2cc(S(=O)(=O)N3CCOCC3)ccc21`: 0%; for `CC(C)Oc1ccccc1C1(c2ccccc2)NC(=O)NC1=O` (centres undefined): -16%.
As to `COc1ccc(-c2oc3ccccc3c(=O)c2OC(C)=O)cc1`, the activity increase over dofetilide control, less the hit threshold was 7% (active).
For the compound `CCCn1c(SCC(=O)Nc2nc(-c3ccc(OC)cc3)cs2)nc2c1c(=O)n(C)c(=O)n2C`, the activity increase over dofetilide control, less the hit threshold is -8%.
The same measure for `O=C(NC(=S)N1CCc2ccccc21)c1ccccc1Br`: 92% (active); for `C[n+]1ccccc1/C=C/c1ccc(C#N)cc1`: 6% (active); for `O=C(NCC1CCCCC1)c1cccnc1Cl`: -14%.
With `Cc1noc(C)c1CSc1ncnc2sc3c(c12)CCCCC3`, the activity increase over dofetilide control, less the hit threshold is 4% (active).
In the case of `CSc1nc2c(c(=O)[nH]1)C(c1ccc(F)cc1)CC(=O)N2` (centres undefined), the activity increase over dofetilide control, less the hit threshold is 18% (active).
With `CCOC(=O)c1nc(C)n(-c2ccc(Cl)cc2)n1`, the activity increase over dofetilide control, less the hit threshold was -1%.
On to `Cc1cc(C)c(-c2c(O)c3c(n(C)c2=O)CC(C)(C)CC3=O)c(C)c1`, for which the activity increase over dofetilide control, less the hit threshold was -16%.
On to `Cc1ccc2nsnc2c1S(=O)(=O)Nc1cccc2nsnc12`, for which the activity increase over dofetilide control, less the hit threshold was 8% (active).
The value for `S=c1nc(C2CCCCC2)[nH]c2ccccc12` was 4% (active); that for `Cc1ccc(C(=O)COC(=O)C2CCC2)cc1` was 4% (active); that for `O=C(COc1ccc(Cl)cc1Cl)Nc1cccnc1` was -2%.
As to `O=C(NC(=S)Nc1nc(-c2cccc([N+](=O)[O-])c2)cs1)c1ccccc1Cl`, the activity increase over dofetilide control, less the hit threshold was -1%.
In the case of `CN1/C(=C/C=C(C#N)C#N)C=Cc2ccccc21`, the activity increase over dofetilide control, less the hit threshold is 66% (active).
Regarding `C/C(CC(=O)Nc1ccccn1)=N\NC(=O)C(=O)Nc1cccc(Cl)c1C`, the activity increase over dofetilide control, less the hit threshold is -6%.
As to `COc1ccccc1N=Nc1ccc(O)c2ncccc12`, the activity increase over dofetilide control, less the hit threshold was 2% (active).
On to `Cc1ccc(Nc2nc(-c3ccncc3)cs2)cc1`, for which the activity increase over dofetilide control, less the hit threshold was -8%.
For `c1cnc2c(Oc3ncnc4sccc34)cccc2c1`, the activity increase over dofetilide control, less the hit threshold is -11%.
The same measure for `Cc1ccc(NC(=O)C(=O)NNC(=O)c2ccccc2C)cc1Cl`: 54% (active); for `N#Cc1ccc(-c2ccc(OCC(=O)Nc3cccnc3)cc2)cc1`: -10%.
Turning to `CCN(CC)C(=O)CN1C(=O)C2CC=C(Cl)CC2C1=O` (centres undefined), the activity increase over dofetilide control, less the hit threshold was -15%.
With `CC1CC(OCC(O)C[N+]2(C)CCOCC2)CC(C)(C)C1` (centres undefined), the activity increase over dofetilide control, less the hit threshold was -13%.
The same measure for `CC(C)(C)C(=O)NC(=S)N1CCOCC1`: 3% (active); for `Cn1ncc2c(NNC(=O)c3ccc(O)cc3)ncnc21`: -15%.
On to `CCN1C(=O)/C(=C\c2ccc(-c3cccc(C(=O)OC)c3)o2)SC1=Nc1ccc(C(=O)O)cc1`, for which the activity increase over dofetilide control, less the hit threshold was -3%.
Turning to `O=C(Nc1ccccc1C(=O)O)c1cncc(Br)c1`, the activity increase over dofetilide control, less the hit threshold was 12% (active).
`COc1ccccc1NC(=S)N1CCCc2ccccc21`: the activity increase over dofetilide control, less the hit threshold was -16%.
For `O=C(CC(=O)c1ccccc1O)c1cccc(F)c1`, the activity increase over dofetilide control, less the hit threshold was -6%.
On to `S=c1[nH]c2cc(Cl)ccc2s1`, for which the activity increase over dofetilide control, less the hit threshold is 93% (active).
In the case of `Cc1ccc(NC(=O)c2ccc(NC3=NC4CS(=O)(=O)CC4S3)cc2)cc1` (centres undefined), the activity increase over dofetilide control, less the hit threshold was -14%.
Turning to `CSC1=C(C#N)C(CC(C)C)C2=C(CCCC2=O)N1` (centres undefined), the activity increase over dofetilide control, less the hit threshold was -12%.
With `CC(=O)Nc1ccccc1C(=O)C(=O)Nc1ccc(Cl)cc1`, the activity increase over dofetilide control, less the hit threshold was -3%.
For `COC(=O)c1cc2sc(Cl)cc2n1CC(=O)NCC1CCCO1` (centres undefined), the activity increase over dofetilide control, less the hit threshold is -8%.
The value for `CCOc1ccc(S(=O)(=O)Nc2nc3ccccc3nc2-n2ccc(=NC(=O)c3cccs3)cc2)cc1` was -6%.
The same measure for `C/C(O)=C/c1nc2ccccc2[nH]c1=O`: -7%; for `COc1ccc(C(=O)CC(=O)C(=O)Nc2ccccc2Cl)cc1`: 31% (active); for `CC(C)Cc1nnc(NC(=O)Cc2ccccc2[N+](=O)[O-])s1`: -5%.
As for `COc1cccc([C@@H]2Oc3ccc(OC)cc3C(=O)[C@H]2OC(=O)NCc2ccc3c(c2)OCO3)c1`, the activity increase over dofetilide control, less the hit threshold is 5% (active).
With `Cc1cc(NC(=O)CSc2nnc(Nc3ccccc3)s2)no1`, the activity increase over dofetilide control, less the hit threshold is -11%.
Consider `O=C(CSc1nnc(SCc2ccccc2)s1)N/N=C/c1ccc(Cl)cc1Cl`, for which the activity increase over dofetilide control, less the hit threshold was -6%.
The value for `O=C(OCc1ccc([N+](=O)[O-])cc1)c1cc2ccccc2oc1=O` was -25%; that for `Cc1[nH]n(-c2ccc(Cl)cc2)c(=O)c1/C=N/c1nnc(-c2ccccc2)s1` was 106% (active); that for `O=C(c1ccc(Cl)c(S(=O)(=O)N2CCCC2)c1)N1CCN(c2ccccc2F)CC1` was -1%.
`CCCOc1ccc(C2NC(=S)NC(c3ccccc3)=C2C(=O)Nc2ccc(C)cc2)cc1OC` (centres undefined): the activity increase over dofetilide control, less the hit threshold is -5%.
As for `COc1ccc(NC(=S)NC(NC(=O)c2cccc3ccccc23)C(Cl)(Cl)Cl)c([N+](=O)[O-])c1` (centres undefined), the activity increase over dofetilide control, less the hit threshold is -23%.
For `Cc1cccc(NC(=S)NC(=O)c2ccc(Br)o2)c1C`, the activity increase over dofetilide control, less the hit threshold was 6% (active).
The value for `COCCn1cnc2c1c(=O)n(CC#N)c(=O)n2Cc1ccccc1` was -14%; that for `CCCCC(CC)CNC(=O)Cn1c(=S)[nH]c2ncccc2c1=O` (centres undefined) was -12%.
